In PubChem BioAssay:
Unmarked numbers belong to inactive results. Activity calls are given as the source filed them. Cut-off read from the data, not from the text of the source, unless noted: active = inhibition above about 25%; inactive = the rest.

Columns and labels:
[1] = target: Nuclear receptor coactivator 1 (Homo sapiens) (UniProt Q15788); assay: NCOA1 GAL4-fusion reporter inhibition – cell-based, luminescence, quadruplicate, confirmation (AID 588820;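 active = mean inhibition above 46.68%, the untreated control wells mean plus 3 SD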;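 note: 0% = DMSO wells and 100% = gossypol 36 µM treated wells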); details: HEK293 GAL4-SRC1 luciferase reporter, at 3.6 µM, stronger effect = higher value
[2] = repression of VP16-driven luciferase reporter – cell-based, luminescence, high throughput, counter-screen for SRC1 inhibitor project (AID 588824); details: cell-based VP16 transactivation luciferase luminescence; at 3.6 µM; stronger effect = higher value

Sequence of Nuclear receptor coactivator 1 (Homo sapiens) (Q15788 whole entry, looked up, the tested form may be a part): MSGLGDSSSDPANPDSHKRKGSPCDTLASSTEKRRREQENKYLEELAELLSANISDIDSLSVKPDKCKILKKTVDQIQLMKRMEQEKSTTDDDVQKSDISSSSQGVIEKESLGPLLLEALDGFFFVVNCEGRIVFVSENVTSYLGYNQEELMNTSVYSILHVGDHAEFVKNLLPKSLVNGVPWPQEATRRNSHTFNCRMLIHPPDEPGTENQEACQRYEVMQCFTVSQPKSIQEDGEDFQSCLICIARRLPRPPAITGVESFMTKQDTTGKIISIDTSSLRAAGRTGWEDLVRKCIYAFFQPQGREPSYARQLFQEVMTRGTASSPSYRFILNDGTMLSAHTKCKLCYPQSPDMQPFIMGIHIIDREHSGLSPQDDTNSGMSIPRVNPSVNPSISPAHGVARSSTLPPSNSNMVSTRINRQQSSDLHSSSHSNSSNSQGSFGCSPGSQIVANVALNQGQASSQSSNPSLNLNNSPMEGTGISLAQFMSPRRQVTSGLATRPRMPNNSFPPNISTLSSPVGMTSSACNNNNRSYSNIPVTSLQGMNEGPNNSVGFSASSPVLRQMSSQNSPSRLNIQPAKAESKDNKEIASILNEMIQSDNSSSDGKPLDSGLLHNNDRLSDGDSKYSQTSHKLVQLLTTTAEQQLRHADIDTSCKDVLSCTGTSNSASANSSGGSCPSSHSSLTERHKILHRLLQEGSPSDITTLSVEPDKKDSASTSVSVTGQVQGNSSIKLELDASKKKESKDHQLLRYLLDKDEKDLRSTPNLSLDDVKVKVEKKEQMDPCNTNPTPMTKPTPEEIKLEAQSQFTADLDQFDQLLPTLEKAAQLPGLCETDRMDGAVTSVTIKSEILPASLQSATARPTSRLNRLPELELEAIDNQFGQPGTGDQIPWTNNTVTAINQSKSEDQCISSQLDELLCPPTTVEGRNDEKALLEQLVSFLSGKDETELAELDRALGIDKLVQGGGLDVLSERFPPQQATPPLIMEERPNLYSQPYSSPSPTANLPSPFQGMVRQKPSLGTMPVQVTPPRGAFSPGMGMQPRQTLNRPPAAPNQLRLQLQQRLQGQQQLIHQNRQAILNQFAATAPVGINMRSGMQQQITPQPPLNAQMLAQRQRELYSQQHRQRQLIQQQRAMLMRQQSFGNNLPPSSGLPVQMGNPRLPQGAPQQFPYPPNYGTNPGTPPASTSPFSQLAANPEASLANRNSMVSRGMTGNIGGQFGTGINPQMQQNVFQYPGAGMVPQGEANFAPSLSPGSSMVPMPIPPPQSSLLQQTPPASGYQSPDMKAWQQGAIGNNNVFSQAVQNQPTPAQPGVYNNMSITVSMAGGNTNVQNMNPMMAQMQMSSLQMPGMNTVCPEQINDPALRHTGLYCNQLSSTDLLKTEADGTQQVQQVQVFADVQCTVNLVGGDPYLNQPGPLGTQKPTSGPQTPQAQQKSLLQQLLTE

Row | SMILES | inhibition [1] | inhibition [2]
1 | COc1ccc(CNC(=O)C(c2ccc(C)cc2)N(Cc2cccs2)C(=O)c2ccc3c(c2)OCCO3)cc1 (configuration not stated) | -13.9% | -1.62%
2 | COc1ccc(NC(=O)NNC(=O)COc2ccc3ccccc3c2)cc1OC | 14% | 8.08%
3 | Cc1ccc(C(=O)Nc2c3c(nn2C(C)(C)C)CS(=O)(=O)C3)cc1[N+](=O)[O-] | -11% | -9.8%
4 | Cc1ccc(C)c(CN2C(=O)c3ccccc3S(=O)c3ccc(C(=O)N4CCN(c5ccccn5)CC4)cc32)c1 (configuration not stated) | -18.5% | 77.7% (active)
5 | Nc1nc(N)c2c(ccc3nccc32)[nH]1 | -7.68% | 24.9%
6 | O=C(NCc1ccccc1)c1cc(S(=O)(=O)N2CCCCC2)ccc1N1CCOCC1 | -1.88% | 11.3%
7 | CN1C(=O)[C@H](Cc2ccc([N+](=O)[O-])cc2)NC1=S | 27.2% | 26.4% (active)
8 | Cc1cccc(NC(=O)c2cc(S(=O)(=O)N(C)c3ccc(F)cc3)ccc2Cl)n1 | -17.6% | -4.3%
9 | O=C(COc1ccc(S(=O)(=O)Nc2ccccc2)cc1)NCc1ccncc1 | -7.07% | 2.08%
10 | COc1cc2c(cc1NC(=O)/C=C/c1cc(OC)c(OC)c(OC)c1)oc1ccccc12 | 3.29% | -2.37%
11 | O=C(Nc1ccc(F)cc1F)c1c(C(F)(F)F)ccnc1Oc1cccc(C(F)(F)F)c1 | -2.06% | -3.8%
